18 compounds from PubChem BioAssay (NCATS) can be followed below.

Each structure is given as a SMILES string. Results filed as inconclusive are left out. A number with no mark means an inactive call. Active and inactive are the calls of the source. Calls come from the whole dose curve; as a rule, active = well fitted inhibition curve with a large enough effect; inconclusive = small, poorly fitted or top-dose-only effect; inactive = no such curve, though single readings can be large or run the other way.
Potency is the fitted concentration of half-maximal effect.

This assay deals with Rap guanine nucleotide exchange factor 3 (Homo sapiens) (UniProt O95398). Description: Confirmatory qHTS for antagonist of cAMP-regulated guanine nucleotide exchange factor 3 (EPAC1) (AID 1645880).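 For activity, negative = inhibition: plate controls were DMSO only for no effect and full effect of the ATA control for full effect.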 Note: nearly all actives have a fitted effect of over 55% in size. To be noted: EPAC1 Rap1B-BODIPY-GDP exchange, fluorescence; activity, negative = inhibition: at 115 µM (top of the series). In a few lines: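 Nucleotide exchange uses 100 nM EPAC1, 250 nM RAP1B-BODIPY-GDP and 50 uM GDP, with compounds in a concentration-titration series. After 5 min at room temperature, fluorescence (480 nm ex/540 nm em) is read every 5 min for 30 min. Data are normalized to control ATA and DMSO.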
Chain of Rap guanine nucleotide exchange factor 3 (Homo sapiens) (O95398 whole entry, looked up): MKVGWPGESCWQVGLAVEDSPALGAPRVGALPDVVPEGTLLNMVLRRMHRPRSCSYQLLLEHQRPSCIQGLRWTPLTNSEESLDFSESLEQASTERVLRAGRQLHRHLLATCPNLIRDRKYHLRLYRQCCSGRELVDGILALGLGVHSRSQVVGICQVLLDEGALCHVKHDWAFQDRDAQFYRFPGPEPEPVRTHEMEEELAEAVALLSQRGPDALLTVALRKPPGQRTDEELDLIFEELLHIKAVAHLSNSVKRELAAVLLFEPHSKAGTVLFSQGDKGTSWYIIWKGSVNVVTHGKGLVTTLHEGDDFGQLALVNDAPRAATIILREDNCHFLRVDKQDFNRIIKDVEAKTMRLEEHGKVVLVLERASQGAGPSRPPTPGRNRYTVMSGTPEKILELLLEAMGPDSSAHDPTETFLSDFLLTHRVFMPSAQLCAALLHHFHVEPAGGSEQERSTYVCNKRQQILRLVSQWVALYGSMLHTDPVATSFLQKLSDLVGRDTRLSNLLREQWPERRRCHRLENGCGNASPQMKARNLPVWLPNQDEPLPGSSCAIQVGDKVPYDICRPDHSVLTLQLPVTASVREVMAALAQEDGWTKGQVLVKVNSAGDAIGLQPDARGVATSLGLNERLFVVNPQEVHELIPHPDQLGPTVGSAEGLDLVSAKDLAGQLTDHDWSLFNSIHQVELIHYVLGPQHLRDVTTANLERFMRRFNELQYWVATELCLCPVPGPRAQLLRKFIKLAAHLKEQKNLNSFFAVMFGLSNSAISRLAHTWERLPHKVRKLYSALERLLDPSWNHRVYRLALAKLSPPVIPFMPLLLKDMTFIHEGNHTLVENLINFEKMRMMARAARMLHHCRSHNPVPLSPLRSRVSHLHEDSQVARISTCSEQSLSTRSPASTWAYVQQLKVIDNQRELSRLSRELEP
Take `Cc1cccn2cc(CCNC(=O)c3ccco3)nc12`: the “activity, negative = inhibition” value was -19%. As to `Cn1c(C(O)c2ccc(Br)cc2)nc(Cl)c1Cl` (stereo not drawn), the “activity, negative = inhibition” value was -18.1%. Regarding `O=C(c1ccccc1)c1coc2ccc(O)c(Cl)c12`, the “activity, negative = inhibition” value is 4.84%. For `CCc1nnc(NS(=O)(=O)c2ccc(NCc3cc(Cl)ccc3O)cc2)s1`, the Potency was 39.8 µM (active). For the compound `O=c1c2cc([N+](=O)[O-])cc([N+](=O)[O-])c2[nH]n1-c1ccccc1`, the Potency was 35.5 µM (active). As for `COC(=O)COc1ccc(C(c2c(C)[nH][nH]c2=O)c2c(C)[nH][nH]c2=O)cc1`, the “activity, negative = inhibition” value was -25.1%. Consider `COc1ccc(CNC(=S)N/N=C/c2ccc(OC)c(OC)c2)cc1`, for which the “activity, negative = inhibition” value is -15.2%. For the compound `O=S(=O)(O)c1cccc(N=Nc2c(O)ccc3ccccc23)c1`, the Potency is 37.9 µM (active). Take `COc1nc(C)cc(C)c1S(=O)(=O)c1ccc(Cl)cc1`: the “activity, negative = inhibition” value is -19.2%. Consider `O=C1NC(=S)S/C1=C\c1ccc(SCc2ccccc2)o1`, for which the Potency was 21.3 µM (active). Regarding `Cc1ccc(S(=O)(=O)NCCC(=O)N2CCC(Cc3ccccc3)CC2)cc1`, the “activity, negative = inhibition” value was -13.8%. Same read-out and setting: next, `COC(=O)c1cc2occc2n1Cc1cccc(C)c1`: -21.2%; `Cc1ccn2c(=O)c(NC(=O)c3ccc(Br)o3)c(C)nc2c1`: -11%. On to `COc1ccc(/C=N/Nc2nnc(C)n2N)cc1OC(C)=O`, for which the “activity, negative = inhibition” value is -15.6%.

`COc1cc(NC(=O)C2CCCCC2)c(OC)cc1NC(=O)CN1CCCCC1`: the “activity, negative = inhibition” value is -12.4%. Still for that read-out and setting: the result for `COc1ccc2nc3oc(C(=O)Nc4cccc(C(F)(F)F)c4)cc3cc2c1` reads -13.1%. Consider `COc1cc(CNc2ccc(O)cc2)cc(Br)c1OCc1ccccc1`, for which the “activity, negative = inhibition” value is -32.1%. Regarding `Cc1ccc(C(=O)N2CCN(c3ccccc3)CC2)cc1S(=O)(=O)N1CCOCC1`, the “activity, negative = inhibition” value is -19.8%.
